Test results as given in PubChem BioAssay (NCATS).
Inconclusive results are not listed. A number with no mark means an inactive call. Calls come from the whole dose curve.

These compounds were tested against Atrial natriuretic peptide receptor 1 (Homo sapiens) (UniProt P16066) (assay: Natriuretic polypeptide receptor (hNpr1) antagonism - Pilot screen (AID 1347049)). Conditions: hNpr1 cells, antagonist mode cGMP read-out; series mostly up to 57.5 µM; activity change, negative = inhibition: at the top concentration.
Atrial natriuretic peptide receptor 1 (Homo sapiens), sequence (P16066 whole entry, looked up, the tested form may be a part): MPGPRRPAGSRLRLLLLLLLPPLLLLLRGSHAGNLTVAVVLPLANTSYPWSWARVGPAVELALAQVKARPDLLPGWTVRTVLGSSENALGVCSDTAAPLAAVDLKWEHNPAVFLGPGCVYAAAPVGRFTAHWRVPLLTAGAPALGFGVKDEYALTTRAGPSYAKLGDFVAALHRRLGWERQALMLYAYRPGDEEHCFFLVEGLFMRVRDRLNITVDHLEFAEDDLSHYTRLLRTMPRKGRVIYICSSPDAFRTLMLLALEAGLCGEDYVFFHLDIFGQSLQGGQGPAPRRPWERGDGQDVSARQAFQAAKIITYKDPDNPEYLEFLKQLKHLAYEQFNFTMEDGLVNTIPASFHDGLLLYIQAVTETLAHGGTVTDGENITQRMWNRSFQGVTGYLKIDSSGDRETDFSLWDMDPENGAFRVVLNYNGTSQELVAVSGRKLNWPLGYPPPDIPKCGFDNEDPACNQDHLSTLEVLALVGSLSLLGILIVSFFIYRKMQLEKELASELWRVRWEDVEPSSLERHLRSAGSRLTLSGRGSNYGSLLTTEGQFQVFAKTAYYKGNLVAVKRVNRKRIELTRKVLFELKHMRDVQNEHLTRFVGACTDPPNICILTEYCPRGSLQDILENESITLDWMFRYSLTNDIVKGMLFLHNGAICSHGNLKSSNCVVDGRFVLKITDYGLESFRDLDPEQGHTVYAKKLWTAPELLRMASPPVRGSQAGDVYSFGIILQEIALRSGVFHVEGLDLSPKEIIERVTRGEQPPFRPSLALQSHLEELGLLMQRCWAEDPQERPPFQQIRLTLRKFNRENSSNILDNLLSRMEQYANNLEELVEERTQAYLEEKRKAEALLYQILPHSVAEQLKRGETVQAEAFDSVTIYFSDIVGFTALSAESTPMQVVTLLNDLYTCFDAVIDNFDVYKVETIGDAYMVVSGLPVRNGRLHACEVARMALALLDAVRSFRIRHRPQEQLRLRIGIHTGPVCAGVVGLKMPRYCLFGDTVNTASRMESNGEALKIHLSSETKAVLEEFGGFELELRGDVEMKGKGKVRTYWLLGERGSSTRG
Description: In order to identify small molecular compounds that inhibit the hNpr1 receptor we developed a high-throughput assay to measure inhibition of the guanylate cyclase activity of the receptor. cGMP production was measured using a circular permutated Firefly luciferase (FLuc) enzyme functionally linked to the cGMP binding domain of human phosphodiesterase 5 (GloSensor technology pGS-40F, (Fan, F. et al. 2008). The cGMP-sensor was expressed in human embryonic kidney 293 (HEK-293) cells and FLuc activity was measured after stimulation with hNrp agonist peptide. hNrp agonists activates the receptor's associated guanylyl cyclase (GC) domain producing cGMP which then binds to the GloSensor resulting in FLuc activation, the enzymatic activity of which can be measured as bioluminescence with addition of luciferin substrate.
F. Fan, B. F. Binkowski, B. L. Butler, P. F. Stecha, M. K. Lewis, K. V. Wood, Novel genetically encoded biosensors using firefly luciferase. ACS Chem Biol 3, 346-351 (2008).
This assay was initially piloted by testing with a small diversity library of compounds with known pharmacological activity.
PROTOCOL TABLES (as described by Inglese J, Shamu CE and Guy RK. 2007)
SEQUENCE No. (e.g., 1, 2, 3, etc.); […] (e.g., Cells, Incubation, Reagent, etc.); VALUE and DESCRIPTION.
1. Cells. Seed 1500 HEK293 cGMP-sensor cells expressing hNpr1 per well in 4uL into Greiner 1536-well white/solid bottom high base, tissue culture-treated plates.
2. Incubation. Incubate plated cells at 37C in 5% CO2, 95% RH overnight.
3. Reagent. Add 1uL per well GloSensor reagent from Promega (2% final concentration) or CO2 independent media vehicle control to respective columns of Greiner 1536-well plates.
4. Incubation. Incubate plated cells at room temperature for 2 h, protect from light.
5. Compounds. Library compounds and A-71915 control added at 23 nL per well, transferred by Pin Tool.
6. Incubation. Incubate plated cells for 30 min. at room temperature, protect from light.
7. Detector. GloSensor baseline pre-read luminescence measured using CCD-based camera (Viewlux).
8. Compound. Add 1uL of hNppA peptide to 0.1 nM final concentration to stimulate hNpr1 or CO2 independent media as vehicle control.
9. Incubation. Incubate treated cells at room temperature for 20 min., protect from light.
10. Detector. GloSensor post-hNppA luminescence measured using CCD-based camera (Viewlux).
NOTES (numbers refer to Sequence numbers above)
1. HEK293 cells expressing hNpr1 and GIP/pGS-40F grown to 85-95% confluence (48-72 h) in T175 culture flasks (CO2 independent media supplemented with 10% FBS, 1% Pen/Strep antibiotics and 1 ug/mL puromycin). Trypsinize and harvest cells from T175 culture flasks and filter through 40 um cell strainer. Cells counted with Invitrogen Countess (30,000,000 - 50,000,000 cells/flask). Cells diluted to a final concentration of 375 cells/uL in CO2 independent media and a Millipore multidrop used to dispense 1500 cells per well (4uL/well) into 9 x 1536-well Greiner White/Solid bottom, high base tissue-culture treated (TC) plates and one Aurora 1536-well Black/Clear bottom, low base, TC plate (for visual inspection of cell health throughout the duration of the assay).
2. Cells incubated overnight at ambient temperature, 24 h. at 37C in 95% RH incubator protected from light, covered with metal lid with gas-exchange holes.
3. Prepare GloSensor Reagent (Promega): Reconstitute GloSensor luciferase substrate by adding 8.2mL Hepes buffer to 250mg substrate, mix well, protect from light and stored at -80C. Prepare a fresh 12% GloSensor solution in CO2 independent supplemented plating media (see above). Mix well and store at ambient temperature, protected from light. 1uL 12% GloSensor Luciferase Reagent added (2% final concentration) to respective columns of 9 x 1536-well Greiner plate with BioRaptr, 1uL CO2 independent plating media added to respective columns as vehicle control with BioRaptr.
4. […]
% is set by controls: 0 for no effect and ±100 for the full control effect.

SMILES | activity change, negative = inhibition [%]
CC1C(=O)N(C)C(=O)c2nc[nH]c21 (stereo not given) | 4.69
NCCCNCCCCNCCCN | -1.96
Nc1nc2[nH]c(=O)cnc2c(=O)[nH]1 | 1.01
O=C(O)Cc1c[nH]c2ccc(O)cc12 | 1.55
C[C@](Cc1ccc(O)c(O)c1)(NN)C(=O)O | 11.6
Nc1ncnc2c1nc(Sc1ccc(Cl)cc1)n2[C@H]1OC2COP(=O)(O)O[C@@H]2C1O (stereo not given in full) | 1.12
Cc1ccc2c(c1)C(N1CCN(C)CC1)=Nc1cccnc1N2 | 3.88
CCCCCCCCCC[Si](C)(C)CCC(=O)NC(Cc1ccc(C)cc1)c1ccccc1 (stereo not given) | 7.28
COc1ccccc1N1CCN(CCCNc2c(C)c(=O)n(C)c(=O)n2C)CC1 | 4.23
O=C1C2C=CC=CC2=NC(=S)N1CCN1CCC(=C(c2ccc(F)cc2)c2ccc(F)cc2)CC1 (stereo not given) | -18
N#Cc1cc([N+](=O)[O-])c2sc(C(N)=O)[n+]([O-])c2c1 | -8.63
CC(C)C[C@H](NC(=O)C1OC1C(=O)O)C(=O)NCCCCN=C(N)N (stereo not given in full) | 5.36
CCN1C(=O)C=CC1=O | 7.01
CC(C)Cn1c(=O)n(C)c(=O)c2[nH]cnc21 | 4.91
CNCCc1cnc(CCC(c2ccccc2)c2ccccc2)[nH]1 | 0.317
COc1cc(C(O)CO)ccc1O (stereo not given) | -3.69
N#CC(C#N)=C(N)/C(C#N)=C/c1ccc(O)cc1 | -3.5
CCCCCCCCCCCCCCSCC(=O)O | 10.5
CN[C@H](CC(=O)O)C(=O)O | 13.2
Nc1nc2ccc(Cl)cc2c2nc(-c3ccco3)nn12 | -27.6

SMILES | activity change, negative = inhibition [%]
Cn1ccnc1 | 2.34
C[N+](C)(C)CC=O | -4.99
c1ccc(CN2CCC3(CCCc4ccccc43)CC2)cc1 | 13.1
OC1(c2ccc(Cl)cc2)CCN(Cc2c[nH]c3ccccc23)CC1 | 6.07
OC[C@H]1O[C@H](n2cnc3c(N[C@H]4CCC[C@@H]4O)ncnc32)[C@H](O)[C@@H]1O | 22.7
NC(N)=NC(N)=Nc1ccccc1 | 2.76
CCCCCCC(=O)OC1CC(C)(C)NC(C)(C)C1 | 2.68
C[C@@H](NCCc1ccc(O)cc1)[C@@H](O)c1ccc(O)cc1 | -3.41
C[C@H](NC(=O)/C(C#N)=C/c1ccc(O)c(O)c1)c1ccccc1 | -1.64
N#C/C(=C\c1ccc(O)c(O)c1)C(=O)NCCCNC(=O)/C(C#N)=C/c1ccc(O)c(O)c1 | 0.857
COc1cc(N)c(Cl)cc1C(=O)OCCN1CCCCC1 | 8.43
CN(C)CCC(c1ccc(Br)cc1)c1ccccn1 (stereo not given) | -7.98
CC(N)(Cc1ccc(O)c(O)c1)C(=O)O (stereo not given) | 16.9
CCCCS(=N)(=O)CC[C@H](N)C(=O)O (stereo not given in full) | 0.543
N[C@@H](CS(=O)O)C(=O)O | 3.81
COc1ccccc1N1CCN(CCN(C(=O)c2ccc(F)cc2)c2ccccn2)CC1 | -2.11
CN1CCc2cc(Cl)c(O)cc2[C@@H](c2ccccc2)C1 | -0.0507
O=C(O)c1ccccc1Nc1ccccc1 | -1.42
N=C(N)c1ccccc1 | 0.598
O=C(O)c1cccnc1C(=O)O | 4.69
